Experimental data: PubChem BioAssay (NCATS)
Unmarked numbers belong to inactive results. Results filed as inconclusive are left out. A call without a number means that no potency is given here. Calls of active or inactive are those of the source. Calls follow the shape of the dose curve; as a rule, active = well fitted curve in the direction sought with a large enough effect; inconclusive = small, poorly fitted or top-dose-only effect, or another doubt; inactive = no such curve, though single readings can be large; an effect the other way counts as inactive or inconclusive.

What was measured:
[1] = target: Glutathione peroxidase 1 (Homo sapiens) (UniProt P07203); assay: Primary qHTS Assay for Inhibitors of Recombinant Selenoprotein Glutathione Peroxidase 1 (GPX1) (AID 1845191); also: nearly all actives have a fitted effect of over 65% in size
Sequence of Glutathione peroxidase 1 (Homo sapiens) (P07203 whole entry, looked up): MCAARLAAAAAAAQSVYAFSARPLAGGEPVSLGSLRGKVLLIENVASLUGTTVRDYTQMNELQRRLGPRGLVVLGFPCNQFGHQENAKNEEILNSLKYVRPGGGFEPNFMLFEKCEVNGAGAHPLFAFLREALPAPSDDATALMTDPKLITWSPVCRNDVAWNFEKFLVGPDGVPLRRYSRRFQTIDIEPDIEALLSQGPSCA
How it was run: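 NADPH consumption tracked by fluorescence at 340/450 nm between t=0 and t=15 min, room temperature. Final mix: 10 nM GPX1, 100 nM glutathione reductase, 1 mM GSH, 0.5 mM NADPH, 0.5 mM cumene hydroperoxide, 0.01% BSA; 30 min compound–enzyme preincubation.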

[2] = target: Phospholipid hydroperoxide glutathione peroxidase GPX4 (Homo sapiens) (UniProt P36969); assay: Primary qHTS Assay for Inhibitors of Recombinant Selenoprotein Glutathione Peroxidase 4 (GPX4) (AID 1845192); also: nearly all actives have a fitted effect of over 65% in size; as to activity change, negative = inhibition: series mostly up to about 50 µM
Sequence of Phospholipid hydroperoxide glutathione peroxidase GPX4 (Homo sapiens) (P36969 whole entry, looked up): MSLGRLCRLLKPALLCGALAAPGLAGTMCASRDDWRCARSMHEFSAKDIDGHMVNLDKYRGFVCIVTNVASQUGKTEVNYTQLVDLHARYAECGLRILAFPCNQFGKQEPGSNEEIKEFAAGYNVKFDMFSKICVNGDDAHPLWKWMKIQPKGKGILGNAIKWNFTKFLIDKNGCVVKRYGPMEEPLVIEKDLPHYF
How it was run: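 NADPH consumption followed by fluorescence at 340/450 nm, t=0 and after 15 min at room temperature. Reaction started with cumene hydroperoxide (0.5 mM final) after 30 min compound–GPX4 preincubation; final 200 nM GPX4, 100 nM GR, 1 mM GSH, 0.5 mM NADPH.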

[3] = target: Luciferin 4-monooxygenase (Photinus pyralis) (UniProt P08659); assay: Primary firefly luciferase (FLuc) qHTS assay for identification of artifact compounds. (AID 1845220); also: nearly all actives have a fitted effect of over 60% in size; also: potency is read from the fitted curve at half-maximal effect; as to activity change, negative = inhibition: series mostly up to about 54 µM
How it was run: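 FLuc 10 nM; luciferin 10 uM; ATP 10 uM; Tris-acetate pH 7.6, Mg-acetate 10 mM; 15 min RT preincubation; 5 min reaction; luminescence.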

[4] = Primary fluorescence-based thiol-reactive (MSTI) qHTS assay for identification of artifact compounds. (AID 1845221); also: nearly all actives have a fitted effect of over 65% in size; also: potency is read from the fitted curve at half-maximal effect;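 as to activity change, negative = thiol reactive: series mostly up to about 54 µM; thiol-reactive compounds lower the probe fluorescence signal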
How it was run: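 In PBS pH 7.4 with 2% DMSO, each compound met 4 uM MSTI for one hour at ambient temperature, shielded from light, before fluorescence detection.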

[5] = test system: Nanoluciferase (engineered Oplophorus gracilirostris luciferase); assay: Primary Nanoluciferase (NLuc) qHTS assay for identification of artifact compounds. (AID 1845222);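 also: NLuc secreted into diluted conditioned medium of S16 cells; series mostly up to about 54 µM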
How it was run: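 NLuc from S16 cell medium (1:55) plus test compounds, 15 min, room temperature. Luminescence after Nano-Glo (1:100) addition, 5 min.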

[6] = Primary redox qHTS assay for identification of artifact compounds. (AID 1845223)
How it was run: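 Redox-cycling detection via DTT (250 uM final) oxidation coupled to Amplex Red (25 uM)/HRP (250 mU/mL) in HBSS. 15 min preincubation plus 30 min after DTT, room temperature. Ex/Em 525/598 nm; 4-parameter Hill fit against DMSO and 10 uM DA3003.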

Row | Structure (SMILES) | Potency [1] | Potency [2] | Potency [3] | Potency [4] | Potency [5] | Potency [6] | activity, negative = inhibition [1] | activity change, negative = inhibition [2] | activity change, negative = inhibition [3] | activity change, negative = thiol reactive [4] | activity, negative = inhibition [5] | redox activity (% of DA3003) [6]
1 | N#Cc1cc(CN2CCC(Nc3ncnc4sc(Cl)cc34)CC2)ccc1F | inactive | inactive | inactive | inactive | inactive | inactive | – | – | – | – | – | –
2 | O=C(Nc1ccc(C(O)(C(F)(F)F)C(F)(F)F)cc1)c1ccc(C(F)(F)F)cc1 | inactive | inactive | inactive | inactive | inactive | inactive | – | – | – | – | – | –
3 | O=C(NCCCc1ccccc1)c1cccc(-c2cc(O)c3ncccc3c2)c1 | inactive | inactive | inactive | inactive | inactive | inactive | – | – | – | – | – | –
4 | COc1cc2c(Nc3cc(F)c(Cl)c(Cl)c3)ncnc2cc1OCC1CCCN(C)CCC1 | inactive | inactive | inactive | inactive | inactive | inactive | – | – | – | – | – | –
5 | Oc1cccc(C2NC(=S)Nc3cccc(F)c32)c1 (stereo unspecified) | inactive | inactive | inactive | inactive | inactive | inactive | – | – | – | – | – | –
6 | Cc1ccc(S(=O)(=O)N2CCC[C@H]2c2ccc(F)cc2)cc1 | inactive | inactive | inactive | inactive | inactive | inactive | – | – | – | – | – | –
7 | C[C@@H](Nc1ncnc2[nH]c(-c3ccc(O)cc3)cc12)c1ccccc1 | inactive | inactive | inactive | 1.34 µM (active) | inactive | inactive | – | – | – | – | – | –
8 | CCOC(=O)C1=Cc2ccc(C(F)(F)C(F)(F)F)cc2N=C(N)C1 | inactive | inactive | inactive | inactive | inactive | inactive | – | – | – | – | – | –
9 | C/C=C(/C)C(=O)O[C@H]1[C@H](OC(=O)/C(C)=C\C)[C@@]23C(CC1(C)C)[C@]1(CCC4[C@@]5(C)CC[C@H](O[C@@H]6O[C@H](C(=O)O)[C@@H](O)[C@H](O[C@@H]7O[C@H](CO)[C@H](O)[C@H](O)[C@H]7O[C@@H]7O[C@@H](C)[C@H](O)[C@@H](O)[C@H]7O[C@@H]7OC[C@@H](O)[C@H](O)[C@H]7O)[C@H]6O[C@@H]6O[C@H](CO)[C@H](O)[C@H](O)[C@H]6O)C(C)(C)C5CC[C@@]4(C)[C@]1(C)C[C@H]2O)O[C@H]3O (stereo partly specified) | – | – | – | – | – | – | -2.94% [at 9.52 µM] | -2.35% [at 9.73 µM] | 4.78% [at 11.6 µM] | 718% [at 11.5 µM] | 3.76% [at 11.6 µM] | 13% [at 11.5 µM]
10 | O=c1cc(N2CCN(c3cccc(C(F)(F)F)c3)CC2)[nH]c(=O)n1C1CCCCC1 | inactive | inactive | inactive | inactive | inactive | inactive | – | – | – | – | – | –
11 | COc1c(C(O)CC(C)C)ccc2c1C(=O)OCc1cc(C)cc(O)c1O2 (stereo unspecified) | inactive | inactive | inactive | inactive | inactive | inactive | – | – | – | – | – | –
12 | Nc1nc(Cl)nc2c1ncn2C1OC(CO)C(O)C1F (stereo unspecified) | inactive | inactive | inactive | inactive | inactive | inactive | – | – | – | – | – | –
13 | C=C1C(=O)O[C@H]2C1CCC(C)=C1C(=O)C=C(C)[C@@]12O (stereo partly specified) | inactive | inactive | inactive | inactive | inactive | inactive | – | – | – | – | – | –
14 | Fc1ccc2[nH]ccc2c1-c1nc(N2CCOCC2)c2sc(CN3CCN(CC4CC4)CC3)cc2n1 | inactive | inactive | inactive | inactive | inactive | inactive | – | – | – | – | – | –
15 | O=C1COc2nccc(-c3ccccc3F)c2CN1Cc1cc(C(F)(F)F)cc(C(F)(F)F)c1 | inactive | inactive | inactive | inactive | inactive | inactive | – | – | – | – | – | –
16 | O=C(NC1(c2ccccc2)CC1)c1c(CN2CCC(N3CCCCC3)CC2)c(-c2cccc(C(F)(F)F)c2)nc2cc(Br)ccc12 | inactive | inactive | inactive | inactive | inactive | inactive | – | – | – | – | – | –
17 | O=c1[nH]c([C@@H]2CCCN2)nc2c1oc1ccc(Cl)cc12 | inactive | inactive | inactive | inactive | inactive | inactive | – | – | – | – | – | –
18 | COc1ccc(CNCc2cccc3ccccc23)cc1 | inactive | inactive | inactive | inactive | inactive | inactive | – | – | – | – | – | –
19 | CCCCCCCCC(=O)N[C@H](CN1CCCC1)[C@H](O)c1ccc2c(c1)OCCO2 | inactive | inactive | inactive | inactive | inactive | inactive | – | – | – | – | – | –
20 | C=C(C(=O)OC)[C@@H]1CC=C2C=CC(=O)[C@H](C)[C@@]2(C)C1 | inactive | inactive | inactive | inactive | inactive | inactive | – | – | – | – | – | –
21 | CC(=O)O[C@@H]1CC[C@@]2(C)C(CC[C@]3(C)C2[C@H](O)C=C2[C@H]4[C@@H](C)[C@H](C)CC[C@]4(C)CC[C@]23C)[C@@]1(C)C(=O)O (stereo partly specified) | inactive | inactive | inactive | inactive | inactive | inactive | – | – | – | – | – | –
22 | CC(C)(O)C1Cc2c(ccc(C(=O)CCc3ccccc3)c2O)O1 (stereo unspecified) | inactive | inactive | 0.294 µM (active) | inactive | inactive | inactive | – | – | – | – | – | –
23 | COc1ccc(S(=O)(=O)n2cnc3cc(C)c(C)cc32)cc1 | inactive | inactive | inactive | inactive | inactive | inactive | – | – | – | – | – | –
24 | C/C=C(/C)C(=O)O[C@@H]1C[C@@H](OC(=O)CC(C)C)C2(C)C3C(=O)C=C(C)C2C3C1(C)C (stereo partly specified) | inactive | inactive | inactive | inactive | inactive | inactive | – | – | – | – | – | –
25 | Cc1cc(C)cc(-c2cnc3cc(Cl)c(-c4cccc(O)c4)cc3c2OCCCN)c1 | inactive | inactive | inactive | inactive | inactive | inactive | – | – | – | – | – | –
26 | COc1ccc(CCO[C@@H]2O[C@H](CO[C@H]3OC[C@](O)(CO)[C@H]3O)[C@@H](OC(=O)/C=C/c3ccc(O)c(O)c3)[C@H](O[C@@H]3O[C@@H](C)[C@H](O)[C@@H](O)[C@H]3O)[C@H]2O)cc1OC | inactive | inactive | inactive | 1.58 µM (active) | inactive | inactive | – | – | – | – | – | –
